Common to all, as to experiment: DAPPL (digital affinity profiling via proximity ligation, sequencing); 10 mM Tris-HCl pH 7.5, 50 mM NaCl, 1 mM DTT, 4% glycerol, room temperature, 30 min; GST-TFs on glutathione beads, 16-mer random dsDNA library, 0.1% formaldehyde crosslink after washing; high values mean tight binding
One experiment deals with T1, FEV (Homo sapiens, UniProt Q99581 1-238).
T1 sequence: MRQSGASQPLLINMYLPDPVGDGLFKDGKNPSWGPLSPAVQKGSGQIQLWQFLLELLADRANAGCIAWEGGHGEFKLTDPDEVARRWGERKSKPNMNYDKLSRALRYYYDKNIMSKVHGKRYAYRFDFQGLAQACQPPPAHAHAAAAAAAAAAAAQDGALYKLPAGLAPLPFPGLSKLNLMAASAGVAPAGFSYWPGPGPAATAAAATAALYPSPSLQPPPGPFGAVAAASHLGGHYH
The note with it: protein: recombinant; tags: N-terminal GST; dsDNA, one strand shown. The method, boiled down:
(§1)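 In yeast, human transcription factors were expressed with a GST fusion, then pulled down on glutathione beads and given DNA barcodes. Pooled with a tag-only sample, they were exposed to 200 nmole of a 16-mer random double-stranded DNA library (Tris/NaCl/DTT/glycerol buffer, room temperature, 30 min), washed, crosslinked with 0.1% formaldehyde, proximity-ligated using BsaI/T4 ligase for 1 h at 37 °C, PCR-amplified and read on an Illumina NextSeq500. Each hexamer's frequency of reads for a factor, divided by the matching frequency for the tag-only sample, gives the binding signal.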

The next experiment deals with ETV5 (Homo sapiens, UniProt P41161 1-510). Conditions: protein: recombinant; tags: N-terminal GST; dsDNA, one strand shown. The gist of the method: as §1
Another experiment has as its target HSF1 (Homo sapiens, UniProt Q00613 1-529). The note with it: protein: recombinant; tags: N-terminal GST; chain copies: 3; dsDNA, one strand shown. The gist of the method: as §1
In a further experiment the target is T2, SPIC (Homo sapiens, UniProt Q8N5J4 1-248).
T2 sequence: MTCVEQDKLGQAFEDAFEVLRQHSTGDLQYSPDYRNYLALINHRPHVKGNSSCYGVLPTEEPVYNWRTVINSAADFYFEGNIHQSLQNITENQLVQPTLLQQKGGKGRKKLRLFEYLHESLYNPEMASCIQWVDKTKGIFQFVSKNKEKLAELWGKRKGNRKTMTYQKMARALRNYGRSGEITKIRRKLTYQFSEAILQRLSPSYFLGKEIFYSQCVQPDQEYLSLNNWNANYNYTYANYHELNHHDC
Conditions: protein: recombinant; tags: N-terminal GST; dsDNA, one strand shown. The gist of the method:
as §1

A further experiment concerns the target ELF4 (Homo sapiens, UniProt Q99607 1-663). Conditions: protein: recombinant; tags: N-terminal GST; dsDNA, one strand shown. The method, boiled down:
as §1

In a further experiment the target is T3, ELK4 (Homo sapiens, UniProt P28324-2 1-405).
T3 sequence: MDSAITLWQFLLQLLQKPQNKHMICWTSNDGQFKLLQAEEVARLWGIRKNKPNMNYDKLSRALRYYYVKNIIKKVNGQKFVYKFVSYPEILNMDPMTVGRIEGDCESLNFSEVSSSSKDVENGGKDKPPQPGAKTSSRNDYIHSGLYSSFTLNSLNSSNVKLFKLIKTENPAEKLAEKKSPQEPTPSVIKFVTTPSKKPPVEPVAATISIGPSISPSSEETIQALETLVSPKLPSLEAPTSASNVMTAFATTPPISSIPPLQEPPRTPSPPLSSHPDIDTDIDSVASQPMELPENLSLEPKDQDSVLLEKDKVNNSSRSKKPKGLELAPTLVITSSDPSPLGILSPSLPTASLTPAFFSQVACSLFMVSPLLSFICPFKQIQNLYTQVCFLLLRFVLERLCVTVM
Conditions: protein: recombinant; tags: N-terminal GST; dsDNA, one strand shown. The gist of the method: as §1

The target of a further experiment is T4, ETV2 (Homo sapiens, UniProt O00321 1-342).
T4 sequence: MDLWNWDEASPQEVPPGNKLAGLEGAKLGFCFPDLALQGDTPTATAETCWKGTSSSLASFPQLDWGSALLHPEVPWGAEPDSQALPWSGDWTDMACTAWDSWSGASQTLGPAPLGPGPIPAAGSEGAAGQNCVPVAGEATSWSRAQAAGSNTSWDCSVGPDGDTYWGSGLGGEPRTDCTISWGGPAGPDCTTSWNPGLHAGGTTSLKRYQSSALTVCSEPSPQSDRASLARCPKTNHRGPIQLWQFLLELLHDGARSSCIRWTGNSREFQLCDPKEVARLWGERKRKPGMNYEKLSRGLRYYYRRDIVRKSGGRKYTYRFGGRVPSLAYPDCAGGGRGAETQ
Conditions: protein: recombinant; tags: N-terminal GST; dsDNA, one strand shown. The method, boiled down: as §1

The target in a further experiment is T5, ELF3 (Homo sapiens, UniProt P78545 1-371).
T5 sequence: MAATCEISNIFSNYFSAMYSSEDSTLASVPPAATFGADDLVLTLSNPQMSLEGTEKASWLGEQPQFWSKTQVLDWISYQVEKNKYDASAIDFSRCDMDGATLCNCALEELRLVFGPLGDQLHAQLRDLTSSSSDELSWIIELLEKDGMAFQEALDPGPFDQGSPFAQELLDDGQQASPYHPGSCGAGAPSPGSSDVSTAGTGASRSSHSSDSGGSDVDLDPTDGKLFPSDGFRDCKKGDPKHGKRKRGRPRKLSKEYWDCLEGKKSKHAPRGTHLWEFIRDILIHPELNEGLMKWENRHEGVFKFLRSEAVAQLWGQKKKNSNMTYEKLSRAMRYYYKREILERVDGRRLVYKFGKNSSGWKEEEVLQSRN
Conditions: protein: recombinant; tags: N-terminal GST; dsDNA, one strand shown. The gist of the method:
as §1

The next experiment concerns the target CRX (Homo sapiens, UniProt O43186 1-299). Conditions: protein: recombinant; tags: N-terminal GST; dsDNA, one strand shown. The gist of the method:
as §1

The target of another experiment is ETV1 (Homo sapiens, UniProt P50549 1-477). Conditions: protein: recombinant; tags: N-terminal GST; dsDNA, one strand shown. The gist of the method: as §1
The next experiment addresses T6, ERF (Homo sapiens, UniProt P50548 1-548).
T6 sequence: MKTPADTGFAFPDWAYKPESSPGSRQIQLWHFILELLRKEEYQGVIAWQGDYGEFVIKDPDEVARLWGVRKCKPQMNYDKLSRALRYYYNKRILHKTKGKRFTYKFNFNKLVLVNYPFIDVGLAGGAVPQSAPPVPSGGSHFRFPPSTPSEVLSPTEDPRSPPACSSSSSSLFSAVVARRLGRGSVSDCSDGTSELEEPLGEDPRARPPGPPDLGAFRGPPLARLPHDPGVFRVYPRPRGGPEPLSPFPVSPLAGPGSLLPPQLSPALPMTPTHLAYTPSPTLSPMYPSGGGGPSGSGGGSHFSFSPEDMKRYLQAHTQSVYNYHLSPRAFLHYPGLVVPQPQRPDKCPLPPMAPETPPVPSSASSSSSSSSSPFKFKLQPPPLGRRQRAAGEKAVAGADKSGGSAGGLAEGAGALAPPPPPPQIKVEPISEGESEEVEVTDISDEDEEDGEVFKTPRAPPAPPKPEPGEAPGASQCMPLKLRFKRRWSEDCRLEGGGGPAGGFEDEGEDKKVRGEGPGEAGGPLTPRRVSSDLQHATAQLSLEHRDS
Conditions: protein: recombinant; tags: N-terminal GST; dsDNA, one strand shown. The gist of the method: as §1

In the next experiment the target is T7, ETV3L (Homo sapiens, UniProt Q6ZN32 1-361).
T7 sequence: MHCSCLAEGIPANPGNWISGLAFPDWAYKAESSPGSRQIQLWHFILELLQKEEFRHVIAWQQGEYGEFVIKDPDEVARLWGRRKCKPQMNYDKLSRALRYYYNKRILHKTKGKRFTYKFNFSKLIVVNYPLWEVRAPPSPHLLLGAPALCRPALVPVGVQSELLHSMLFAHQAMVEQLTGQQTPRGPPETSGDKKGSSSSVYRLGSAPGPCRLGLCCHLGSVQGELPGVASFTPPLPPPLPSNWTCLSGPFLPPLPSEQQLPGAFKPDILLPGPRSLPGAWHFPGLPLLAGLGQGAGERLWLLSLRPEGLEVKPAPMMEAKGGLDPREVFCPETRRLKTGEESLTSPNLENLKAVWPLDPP
Conditions: protein: recombinant; tags: N-terminal GST; dsDNA, one strand shown. The method, boiled down: as §1

The next experiment deals with T8, ETS2 (Homo sapiens, UniProt P15036 1-469).
T8 sequence: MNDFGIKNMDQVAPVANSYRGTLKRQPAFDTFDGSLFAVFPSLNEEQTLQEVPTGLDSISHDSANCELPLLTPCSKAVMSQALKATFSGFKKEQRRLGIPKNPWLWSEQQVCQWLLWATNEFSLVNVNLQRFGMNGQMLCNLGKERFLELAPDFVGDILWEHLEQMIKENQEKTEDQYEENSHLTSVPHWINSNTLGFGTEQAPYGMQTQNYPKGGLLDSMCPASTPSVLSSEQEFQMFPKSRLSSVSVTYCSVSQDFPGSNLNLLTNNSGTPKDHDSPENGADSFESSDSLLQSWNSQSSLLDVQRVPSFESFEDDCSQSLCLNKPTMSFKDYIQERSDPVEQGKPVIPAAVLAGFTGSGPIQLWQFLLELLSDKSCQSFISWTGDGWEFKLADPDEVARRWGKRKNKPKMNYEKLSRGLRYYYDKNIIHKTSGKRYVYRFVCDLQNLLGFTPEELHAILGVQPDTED
Conditions: protein: recombinant; tags: N-terminal GST; dsDNA, one strand shown. The gist of the method: as §1

Another experiment concerns the target T9, SPDEF (Homo sapiens, UniProt O95238 1-335).
T9 sequence: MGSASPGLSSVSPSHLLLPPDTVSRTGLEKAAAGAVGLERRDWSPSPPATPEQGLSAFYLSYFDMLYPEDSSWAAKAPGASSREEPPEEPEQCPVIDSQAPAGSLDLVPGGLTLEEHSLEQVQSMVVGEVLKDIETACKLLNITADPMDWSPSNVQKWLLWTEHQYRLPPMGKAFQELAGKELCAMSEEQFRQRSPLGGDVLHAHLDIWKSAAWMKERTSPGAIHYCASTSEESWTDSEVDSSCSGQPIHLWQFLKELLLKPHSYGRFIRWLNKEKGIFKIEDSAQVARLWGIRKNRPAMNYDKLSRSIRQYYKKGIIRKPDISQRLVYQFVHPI
The note with it: protein: recombinant; tags: N-terminal GST; dsDNA, one strand shown. The method, boiled down:
as §1

The target of another experiment is T10, ETV7 (Homo sapiens, UniProt Q9Y603 1-341).
T10 sequence: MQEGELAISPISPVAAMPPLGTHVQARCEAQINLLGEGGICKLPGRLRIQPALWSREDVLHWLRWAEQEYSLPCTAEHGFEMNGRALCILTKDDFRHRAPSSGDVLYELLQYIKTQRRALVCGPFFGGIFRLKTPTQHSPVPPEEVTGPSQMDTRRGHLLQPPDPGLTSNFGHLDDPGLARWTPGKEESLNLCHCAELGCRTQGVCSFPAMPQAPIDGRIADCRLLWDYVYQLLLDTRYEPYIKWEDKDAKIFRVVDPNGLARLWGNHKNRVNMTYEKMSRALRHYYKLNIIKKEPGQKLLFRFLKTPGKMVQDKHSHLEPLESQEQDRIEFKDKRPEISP
Conditions: protein: recombinant; tags: N-terminal GST; dsDNA, one strand shown. The method, boiled down: as §1

For the next experiment, the target named is T11, ELF5 (Homo sapiens, UniProt Q9UKW6-2 1-255).
T11 sequence: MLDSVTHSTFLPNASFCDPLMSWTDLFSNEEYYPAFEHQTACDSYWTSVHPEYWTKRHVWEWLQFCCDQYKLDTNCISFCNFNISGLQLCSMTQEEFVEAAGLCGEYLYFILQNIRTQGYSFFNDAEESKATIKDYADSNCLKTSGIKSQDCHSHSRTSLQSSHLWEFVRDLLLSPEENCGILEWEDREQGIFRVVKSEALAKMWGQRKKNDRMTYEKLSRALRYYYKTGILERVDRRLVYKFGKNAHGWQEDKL
Conditions: protein: recombinant; tags: N-terminal GST; dsDNA, one strand shown. The method, boiled down: as §1

A further experiment deals with T12, ETV3 (Homo sapiens, UniProt P41162-2 1-143).
T12 sequence: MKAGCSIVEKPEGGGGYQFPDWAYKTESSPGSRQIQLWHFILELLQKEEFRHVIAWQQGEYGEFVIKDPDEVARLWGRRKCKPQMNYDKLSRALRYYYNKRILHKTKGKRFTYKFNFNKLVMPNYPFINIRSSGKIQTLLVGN
Conditions: protein: recombinant; tags: N-terminal GST; dsDNA, one strand shown. The gist of the method: as §1

A further experiment concerns the target ETV6 (Homo sapiens, UniProt P41212 1-452). Conditions: protein: recombinant; tags: N-terminal GST; dsDNA, one strand shown. The gist of the method: as §1

ETV5, sequence (P41161 whole entry): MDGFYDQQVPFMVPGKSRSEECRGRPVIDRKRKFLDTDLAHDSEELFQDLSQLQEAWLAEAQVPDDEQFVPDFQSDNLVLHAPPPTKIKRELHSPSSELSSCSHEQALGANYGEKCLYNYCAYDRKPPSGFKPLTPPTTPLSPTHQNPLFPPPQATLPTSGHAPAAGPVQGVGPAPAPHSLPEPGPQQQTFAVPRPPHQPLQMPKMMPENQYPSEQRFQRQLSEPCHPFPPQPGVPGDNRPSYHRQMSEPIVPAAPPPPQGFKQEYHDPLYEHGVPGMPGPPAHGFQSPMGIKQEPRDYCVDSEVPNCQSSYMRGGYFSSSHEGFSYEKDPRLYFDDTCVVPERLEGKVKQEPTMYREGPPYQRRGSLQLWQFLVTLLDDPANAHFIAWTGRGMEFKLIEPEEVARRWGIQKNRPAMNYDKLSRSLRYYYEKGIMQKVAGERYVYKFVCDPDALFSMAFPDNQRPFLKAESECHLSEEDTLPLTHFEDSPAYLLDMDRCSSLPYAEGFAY
CRX, sequence (O43186 whole entry): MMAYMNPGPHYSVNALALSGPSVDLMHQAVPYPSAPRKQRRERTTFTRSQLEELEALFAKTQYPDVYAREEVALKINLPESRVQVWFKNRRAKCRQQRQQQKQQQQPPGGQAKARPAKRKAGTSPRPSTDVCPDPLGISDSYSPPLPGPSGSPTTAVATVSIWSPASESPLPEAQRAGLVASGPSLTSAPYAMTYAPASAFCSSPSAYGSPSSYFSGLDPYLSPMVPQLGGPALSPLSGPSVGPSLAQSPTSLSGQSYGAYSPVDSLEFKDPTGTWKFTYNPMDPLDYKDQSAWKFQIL
ETV6, sequence (P41212 whole entry): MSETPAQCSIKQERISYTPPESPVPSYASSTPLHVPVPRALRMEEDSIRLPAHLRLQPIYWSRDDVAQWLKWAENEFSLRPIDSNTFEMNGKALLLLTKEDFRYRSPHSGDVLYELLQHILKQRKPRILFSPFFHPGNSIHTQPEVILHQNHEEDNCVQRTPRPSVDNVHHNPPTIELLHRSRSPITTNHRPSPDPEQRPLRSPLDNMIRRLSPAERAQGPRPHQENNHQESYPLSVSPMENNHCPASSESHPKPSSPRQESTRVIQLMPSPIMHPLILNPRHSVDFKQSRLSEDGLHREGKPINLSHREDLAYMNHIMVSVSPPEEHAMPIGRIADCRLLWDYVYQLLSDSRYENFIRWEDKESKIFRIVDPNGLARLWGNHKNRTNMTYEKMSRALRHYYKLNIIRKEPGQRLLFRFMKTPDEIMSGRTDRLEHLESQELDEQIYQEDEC
ETV1, sequence (P50549 whole entry): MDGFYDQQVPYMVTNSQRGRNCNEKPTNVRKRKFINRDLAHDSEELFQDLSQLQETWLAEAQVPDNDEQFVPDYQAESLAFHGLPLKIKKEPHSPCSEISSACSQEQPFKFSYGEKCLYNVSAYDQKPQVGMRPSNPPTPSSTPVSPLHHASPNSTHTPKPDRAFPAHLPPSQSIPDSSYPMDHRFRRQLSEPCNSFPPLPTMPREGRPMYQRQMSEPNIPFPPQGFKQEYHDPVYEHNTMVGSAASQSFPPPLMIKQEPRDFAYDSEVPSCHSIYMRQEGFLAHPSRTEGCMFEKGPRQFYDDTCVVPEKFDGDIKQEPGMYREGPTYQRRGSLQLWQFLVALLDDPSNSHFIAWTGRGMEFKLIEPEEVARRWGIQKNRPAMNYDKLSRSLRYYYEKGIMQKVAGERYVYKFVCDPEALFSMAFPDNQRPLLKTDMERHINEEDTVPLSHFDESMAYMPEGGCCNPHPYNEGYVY
ELF4, sequence (Q99607 whole entry): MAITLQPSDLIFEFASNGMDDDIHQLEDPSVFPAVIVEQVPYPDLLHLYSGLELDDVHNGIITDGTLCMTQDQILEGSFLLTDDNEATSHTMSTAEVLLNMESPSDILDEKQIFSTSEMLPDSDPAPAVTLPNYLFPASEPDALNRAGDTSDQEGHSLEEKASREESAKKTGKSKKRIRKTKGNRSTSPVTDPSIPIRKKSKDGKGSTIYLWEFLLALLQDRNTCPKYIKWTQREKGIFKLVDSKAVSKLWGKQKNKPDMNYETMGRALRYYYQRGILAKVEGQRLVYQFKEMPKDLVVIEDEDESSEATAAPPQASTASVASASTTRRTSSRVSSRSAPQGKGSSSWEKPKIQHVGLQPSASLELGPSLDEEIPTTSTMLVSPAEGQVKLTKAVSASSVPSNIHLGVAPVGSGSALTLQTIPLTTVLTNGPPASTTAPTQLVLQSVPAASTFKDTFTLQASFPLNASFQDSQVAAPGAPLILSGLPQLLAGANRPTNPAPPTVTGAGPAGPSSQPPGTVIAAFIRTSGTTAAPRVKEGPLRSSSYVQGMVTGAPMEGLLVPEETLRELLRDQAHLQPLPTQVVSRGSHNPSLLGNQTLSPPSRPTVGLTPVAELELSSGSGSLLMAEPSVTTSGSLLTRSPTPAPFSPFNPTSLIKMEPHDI
HSF1, sequence (Q00613 whole entry): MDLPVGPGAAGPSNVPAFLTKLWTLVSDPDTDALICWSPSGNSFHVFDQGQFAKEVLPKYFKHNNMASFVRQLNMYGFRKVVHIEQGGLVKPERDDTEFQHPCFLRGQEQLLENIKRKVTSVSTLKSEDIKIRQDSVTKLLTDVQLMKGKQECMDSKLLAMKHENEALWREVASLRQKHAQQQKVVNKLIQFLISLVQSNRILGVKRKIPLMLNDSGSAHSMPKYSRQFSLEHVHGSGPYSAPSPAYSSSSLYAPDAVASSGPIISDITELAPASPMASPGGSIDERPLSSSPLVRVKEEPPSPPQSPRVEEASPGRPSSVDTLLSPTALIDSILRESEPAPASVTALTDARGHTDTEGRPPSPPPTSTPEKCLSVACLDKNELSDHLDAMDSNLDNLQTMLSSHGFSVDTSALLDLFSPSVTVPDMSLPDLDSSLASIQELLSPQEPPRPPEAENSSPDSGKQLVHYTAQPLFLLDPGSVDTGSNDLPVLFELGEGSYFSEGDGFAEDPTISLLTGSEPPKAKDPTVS

In the case of ACTTCG, the binding signal was 1.42 fold enrichment (6-mer frequency, TF over GST control) in the experiment with FEV; 1.39 fold enrichment (6-mer frequency, TF over GST control) with ETV5; 1.65 fold enrichment (6-mer frequency, TF over GST control) with HSF1; 1.55 fold enrichment (6-mer frequency, TF over GST control) with SPIC; 1.47 fold enrichment (6-mer frequency, TF over GST control) with ELF4; 1.25 fold enrichment (6-mer frequency, TF over GST control) in the experiment with ELK4. The binding signal with ETV2 was 1.45 fold enrichment (6-mer frequency, TF over GST control); with ELF3 it was 1.23 fold enrichment (6-mer frequency, TF over GST control); in the experiment with CRX, 1.3 fold enrichment (6-mer frequency, TF over GST control); with ETV1, 1.46 fold enrichment (6-mer frequency, TF over GST control); in the experiment with ERF, 1.52 fold enrichment (6-mer frequency, TF over GST control); with ETV3L, 1.27 fold enrichment (6-mer frequency, TF over GST control). In addition, the binding signal is 1.36 fold enrichment (6-mer frequency, TF over GST control) with ETS2; 1.3 fold enrichment (6-mer frequency, TF over GST control) with SPDEF; 1.26 fold enrichment (6-mer frequency, TF over GST control) with ETV7; 1.32 fold enrichment (6-mer frequency, TF over GST control) in the experiment with ELF5; 1.42 fold enrichment (6-mer frequency, TF over GST control) in the experiment with ETV3; 1.36 fold enrichment (6-mer frequency, TF over GST control) with ETV6.
